The list is not random: actives were taken first. Their share in the collection is about 11%.
HADH2 inh: HADH2 (human) dehydrogenase inhibition; AID 886; actives 3.4% (n = 73,000); Potency, µM (highest dose often 57.1 µM), without a hit: at the top dose activity change, negative = inhibition, actives largely listed as inhibitors; recombinant HADH2, NADH fluorescence, beta-hydroxybutyryl-CoA; further: nearly all actives have a fitted effect of over 60% in size
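Activity measured as NADH fluorescence gain (360/450 nm), taken as the change between first and last reads of a 4-min kinetic run. Conditions: pH 9.0 Tris buffer, 20 nM E. coli-expressed His-tagged enzyme, 1 mM NAD+, 90 uM beta-hydroxybutyryl-CoA; 15-min compound preincubation.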
ALOX15 inhib: 15-hLO (ALOX15) enzyme inhibition. P16050. Potency, µM (titrated, usually from 57.1 µM), for inactives: at the highest dose activity change, negative = inhibition, hits mostly inhibitors. purified 15hLO-1, xylenol orange hydroperoxide absorbance. actives 1.4% (n = 74,000); further: nearly all actives have a fitted effect of over 55% in size
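Purified human 15hLO-1 (40 nM) in 25 mM Hepes pH 7.5, 0.01% Triton X-100, preincubated 15 min RT with compound, then 50 uM arachidonic acid for 6 min. Hydroperoxide read by ferrous/xylenol orange, 30 min; 573/405 nm absorbance ratio gave progress.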
ERK AVP block: vasopressin-driven ERK pathway inhibition | HEK293-V1b, vasopressin-stimulated pERK AlphaScreen | Potency, µM (top dose mostly 57.5 µM), without a hit: at the highest dose activity, negative = inhibition, hits mostly inhibitors | actives 0.99% (n = 72,000) | AID 995; further: nearly all actives have a fitted effect of over 55% in size
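HEK293 cells stably expressing V1b receptor, preincubated 30 min at 37 °C with compound, then stimulated 5 min with 25 nM vasopressin. Phospho-ERK by AlphaScreen SureFire after 5 h RT; normalized to DMSO and vasopressin; AC50 by Hill fit.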
HSD17B inh: inhibitors of human HSD17B10 dehydrogenase | actives 7.6% (n = 75,000) | Potency, µM (highest dose often 57.1 µM), for the others: at the highest dose activity change, negative = inhibition, most hits filed as inhibitors | recombinant HSD17B10, NADH fluorescence kinetic | Q99714;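 further: the protocol describes HADH2 (HSD17B10) and not the HSD17B4 of the title; nearly all actives have a fitted effect of over 70% in size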
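20 nM HADH2, pH 9.0 Tris/Tween; cpd preinc 15 min RT; start w/ 1 mM NAD+ + 90 uM b-hydroxybutyryl-CoA; kinetic fluor ex360/em450 q30s x 4 min; delta last-first.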
PK Bst: modulators of Bacillus stearothermophilus pyruvate kinase; purified pyruvate kinase, luminescence ATP production; ribose 5-phosphate activator present at AC10; Potency, µM; actives 1.2% (n = 51,000); AID 361; in the data active means potency below about 11 µM; inconclusive means mostly about 12 µM to 25 µM;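 the screen sought inhibitors and activators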;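 further: scaled between full activation by ribose 5 phosphate and full inhibition by luteolin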
Luciferase inh: blocks Photinus pyralis firefly luciferase activity; actives 2.2% (n = 72,000); Potency, µM (series often up to 57.1 µM), without a hit: at the top dose activity change, negative = inhibition, usual class: inhibitors; purified firefly luciferase, luminescence, 8 min; further: nearly all actives have a fitted effect of over 40% in size
Target sequence (P08659 whole entry, looked up): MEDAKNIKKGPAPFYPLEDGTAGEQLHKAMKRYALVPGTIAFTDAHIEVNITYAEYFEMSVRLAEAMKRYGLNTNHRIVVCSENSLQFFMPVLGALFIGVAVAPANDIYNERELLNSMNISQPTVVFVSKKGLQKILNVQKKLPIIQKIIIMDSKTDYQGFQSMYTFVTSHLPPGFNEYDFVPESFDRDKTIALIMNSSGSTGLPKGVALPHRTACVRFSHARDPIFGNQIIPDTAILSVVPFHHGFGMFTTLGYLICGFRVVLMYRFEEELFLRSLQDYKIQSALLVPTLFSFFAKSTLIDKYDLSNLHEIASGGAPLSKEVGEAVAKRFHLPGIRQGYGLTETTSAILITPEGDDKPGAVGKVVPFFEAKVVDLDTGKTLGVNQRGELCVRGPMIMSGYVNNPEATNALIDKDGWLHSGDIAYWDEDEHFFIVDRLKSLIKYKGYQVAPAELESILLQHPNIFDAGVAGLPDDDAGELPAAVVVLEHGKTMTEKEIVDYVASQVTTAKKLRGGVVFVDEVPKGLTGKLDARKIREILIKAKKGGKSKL
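Compounds were tested as concentration series (qHTS) against purified P. pyralis luciferase with luciferin and 10 uM ATP in 50 mM imidazole pH 7.2, 50 mM KCl, 7 mM MgCl2, 0.01% Tween 20, 0.05% BSA. Luminescence was read after 8 min at ambient temperature.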
Numbers without * were called inactive; i = inactive; u = inconclusive; x = not tested or not shown; ! = not confirmed by another sample; [ ] = dose if it differs, or a comment. Unless noted, the call rests on the fitted dose curve; in most records, active means well fitted curve in the direction sought with a large enough effect; inconclusive means small, poorly fitted or top-dose-only effect, or another doubt; inactive means no such curve, though single readings can be large; an effect the other way counts as inactive or inconclusive. Unless noted, on the % scale 0 is the no-effect control and ±100 the full control effect; potency means the concentration at half of the fitted maximal effect.

SMILES | HADH2 inh | ALOX15 inhib | ERK AVP block | HSD17B inh | PK Bst | Luciferase inh
COC(=O)NC(c1cccc(C)c1)[C@@]1(C(=O)OC)CCCC1=O (stereo not given in full) | 0%[11.4 µM] | 5%[11.4 µM] | 20%[11.5 µM] | 5%[11.4 µM] | x | x
CCOC(=O)CS(=O)(=O)c1nc(-c2ccccc2)cc(C(F)(F)F)n1 | 20µM* | -20% | u | -9% | x | -3%
c1ccc(CNc2ncnc3ccc(-c4ccc5c(c4)OCO5)cc23)cc1 | u | 5% | u | 25µM* | x | 1%[2.29 µM]
O=C1C[C@H]2C(=O)[C@@H]1[C@@H](C(=O)O)[C@H]2C(=O)O | 9%[11.4 µM] | 1%[11.4 µM] | -8%[11.5 µM] | -2%[11.4 µM] | x | 2%[11.4 µM]
CN(C)c1ncc2nc(-c3cc(F)cc(F)c3)c(=O)n(C3CC3)c2n1 | 97% | -3% | 10% | 25µM* | x | 1%[11.4 µM]
COCCn1c(=O)c(CCc2ccccc2)nc2cnc(Oc3ccccc3)nc21 | 6% | 1% | 8% | -6% | x | 0%[11.4 µM]
CCC/C=C(\CCC)C(NC(=O)c1ccccc1)c1ccccc1 (stereo not given) | 11% | x | 5% | -9% | x | x
COc1ccc(C(=O)O)c(O)c1OC | x | 3% | 12% | -2% | x | x
Cn1c(=O)c2[nH]c(-c3ccc(S(=O)(=O)O)cc3)nc2n(C)c1=O | 1µM* | 5% | -1% | 16µM* | x | -2%
CCOC(=O)c1cc2c(=O)n3cccc(C)c3nc2n(CCCOC)c1=NC(=O)c1cccnc1 | 3.2µM* | -10% | x | 25µM* | x | x
O=c1c(-c2ccc(Cl)cc2)nc2cnc(N3CCOCC3)nc2n1C[C@H]1CCCO1 | 1% | 11% | 7% | 7.9µM* | x | 2%[11.4 µM]
O=C(Oc1ccc(-c2cnc3ccccc3n2)cc1)c1ccco1 | u | u | -21% | u | x | 5µM*
COc1ccc(OC)c2c(C)cc(NCCN3CCOCC3)nc12 | u | 9% | -10% | 25µM* | x | -4%
COC(=O)Oc1ccccc1C(=O)O | x | -2% | 7% | u | x | x
O=C(O)/C=C/c1cccc(B(O)O)c1 | -6% | 11% | -4% | 6% | x | x
N[C@@](CCc1ccccc1)(C(=O)O)c1ccccc1 | 3%[11.4 µM] | 4%[11.4 µM] | -6%[11.5 µM] | -5%[11.4 µM] | x | 2%[11.4 µM]
O=S(=O)(O)c1cc(N=[N+]([O-])c2cc(S(=O)(=O)O)c3ccccc3c2)cc2ccccc12 | u | 4µM* | -7%[11.5 µM] | 3.2µM* | x | -3%[11.4 µM]
Cc1cc(C)c2c(n1)nn1c(NCCCN3CCOCC3)cc(C)nc21 | 25µM* | 2% | -4% | 25µM* | >57 | 3%
O=C(Nc1ccccc1)N1CC[C@@]2(CCCN(C(=O)c3ccco3)C2)C1 | 0% | 5% | -9% | -5% | x | 0%[11.4 µM]
COC(=O)c1[nH]c2ccc(C)cc2c1NC(=O)CN1CCCC(C)(C)C1 | -18% | 5% | 15% | u | >57 | 1%
CC(=Nc1cccc(O)c1)c1sc2ccccc2c1O | x | x | x | x | 8.2* | 7.9µM*
O=C(c1cnccn1)N1CCC2(CC1)CCN(c1ccccn1)CC2 | 0% | 8% | -14% | -22% | x | 1%[11.4 µM]
COc1ccccc1-c1cc(C(=O)NCc2cccs2)no1 | -25% | -1% | 19% | u | >57 | -14%
c1ccc2c(c1)NC1(CCCC1)n1c-2nc2ccccc21 | u | -6% | 7% | 25µM* | i | 25µM*
C=C[C@@]1(C)C=C2CC[C@@H]3[C@](C)(CCC[C@@]3(C)C(=O)O)[C@H]2CC1 | 5% | x | x | x | x | 4%[11.4 µM]
SMILES | HADH2 inh | ALOX15 inhib | ERK AVP block | HSD17B inh | PK Bst | Luciferase inh
N#C/C(C(N)=O)=c1/ccc2c(c1)N1C3=C(CCCC3)CC3CCCCC31N=2 (stereo not given) | -4% | -17% | u | -4% | x | 16µM*
c1ccc2nc(-c3nc4ccccc4[nH]3)ccc2c1 | 32µM* | 41% | 5% | 10µM* | 0.54* | 0.79µM*
CC1(C)CC(=O)c2c(noc2-c2ccccc2)C1 | 0% | -4% | 28% | 4% | >57 | -2%
COc1ccccc1CNc1ccnc(-c2ccccc2OC)n1 | u | 13µM* | -21% | u | x | 0%[2.29 µM]
COc1cccc2c1[C@@H]1CN(CCCCn3c(=O)[nH]c4c(sc5ncc(-c6ccccc6)nc54)c3=O)C[C@H]1CO2 | 11% | 13% | u | 5% | x | -6%
O=S(=O)(c1ccccc1)N1CCC2(CC1)CN(c1ccncc1)C2 | 3% | -1% | 43% | 7% | x | 0%[11.4 µM]
Cc1ccc([N+](=O)[O-])cc1S(=O)(=O)N(C)C | -4% | 25µM*! | 0% | 3% | x | x
CC(C)C1=C[C@@]23CC[C@@H]4[C@](C)(CCC[C@@]4(C)C(=O)O)[C@@H]2C[C@@H]1[C@@H](C(=O)O)[C@@H]3C(=O)O | -6%[11.4 µM] | 9%[11.4 µM] | 13%[11.5 µM] | 7%[11.4 µM] | x | 4%[11.4 µM]
O=C(NCc1ccco1)c1cc2cc3ccc(Cl)cc3nc2o1 | -11% | 8% | -9% | u | >57 | 1%
Cc1cccn2cc(-c3ccccc3)nc12 | u | -5% | -4% | 25µM* | u | 10µM*
O=C(NCc1ccccc1)N(Cc1nc2ccccc2c(=O)[nH]1)C1CCCC1 | -5% | 1% | -6% | 25µM* | >57 | -1%
COc1cc2c(cc1OC)C1C(=O)c3ccc4c(c3OC1CO2)C=CC(C)(C)O4 (stereo not given) | x | 0% | -21% | 2% | x | x
Nc1nc(Cl)nc2c1ncn2[C@@H]1O[C@H](CO)[C@@H](O)[C@H]1O | x | 1% | 10µM* | -2% | >26 | 0%[25.5 µM]
N#CCSc1nc2cc(C(=O)N3CCC(C(N)=O)CC3)ccc2c2nc3ccccc3n12 | -4% | -3% | 20µM* | 34% | 0.47* | -3%
NCCC[C@@H](CC(=O)N[C@@H]1CCCC[C@H]1C(=O)N[C@H](CC(=O)N[C@@H](CCC(=O)O)CC(=O)O)Cc1ccccc1)NC(=O)C[C@H](Cc1c[nH]c2ccccc12)NC(=O)[C@@H]1CCCC[C@H]1N | -10% | x | x | x | x | x
CC(=O)C(C)Oc1ccc2c3c(c(=O)oc2c1)CCCCC3 (stereo not given) | 20µM* | -3% | -8% | 25µM* | x | -30%
COc1ccccc1Nc1ncnc2c1cnn2-c1cccc(C)c1 | x | x | x | x | x | -10%[25.5 µM]
CC(=O)c1cccc(NC(=O)c2cc3ccccn3n2)c1 | -7% | -4% | -18% | -1% | x | 3.2µM*
CSCC[C@@H]1NC(=O)C/C=C\[C@@H](C)COC(=O)[C@@H](CCSC)NC(=O)C/C=C\[C@@H](C)COC1=O | 2%[11.4 µM] | 4%[11.4 µM] | 20%[11.5 µM] | -4%[11.4 µM] | x | 1%[11.4 µM]
CS(=O)(=O)N1CCC[C@@]2(CCN(c3ccccn3)C2)C1 | -13% | 4% | -16% | 32µM* | x | 1%[11.4 µM]
Cc1noc(C)c1C(=O)N1CCC[C@@]2(CCN(C(c3ccccc3)c3ccccc3)C2)C1 | 7% | -4% | 13% | -7% | x | 1%[11.4 µM]
CC/C=C\C/C=C\C/C=C\CCCCCCCC(=O)O | -18% | 0.13µM* | 16% | 13µM* | x | x
CCc1cccc(C)c1NC(=O)CSc1nnc(-c2cc3cc(Br)ccc3o2)n1CC | u | -18% | -15% | 32µM* | >57 | -1%
CC1CCN(CC(=O)Nc2sc3c(c2C#N)CCC3)CC1 | 7% | 25µM* | 1% | u | >57 | 10%
